Substitutions are numbered along the chain they refer to. Over roughly 24,000 sequences, “enrichment r” has its median near 0.99; the highest 2% begin near 3.7. The sample as a whole holds a higher share of the highest values than the screen did.

The values that follow come from publication PMC12136788.

B1: chr16:94664806:94664807:+_ENSMUSG00000040785_ENSMUST00000117648|mus_hu|motif|central (ssRNA)
RNA: GGGAGUUCUACAGUCCGACGAUCAUGAUGACCCUCAAAAUAGGCAGCAGCAUUUUUAUCUGCUCUGUCAUUGGCGGCAAAAGACGGCACCACUGGUACUGAUCUUGGUAGCUGAUAUUCAGGAGAAAGGCUGGCCAAGGGUGUCAACAGAGGAUUGAGCAUCA
B2: chr7:7679991:7679992:-_ENSG00000106399_ENST00000396682|hu_hu|hu_hu_hu_mus_False|1_8 (ssRNA)
RNA: GGGAGUUCUACAGUCCGACGAUCUGGGAUGAAUCUUUUCCAGCUUCCCCACGAAGCACACGGGCCGGUCGAUAUACUGUGGUAACAUGCUGGCGUUGACGCGCGCUUUGGGGAGCUGCAUUAUGUCCACCAUGAUUAUGGUCCCAACAGAGGAUUGAGCAUCA
B3: chr13:100200574:100200575:-_ENSMUSG00000052727_ENSMUST00000064762|mus_hu|motif|central (ssRNA)
RNA: GGGAGUUCUACAGUCCGACGAUCAUAAUCUUCUUCAUCUGGGGACCUGGUUGUUUCCUCAGGCUUUUGAUAGGCAUAGCGGAAGUCACCAGGUGUCUUCCCUCCACUGUCCUUCUCCAGGCCAGGUGUGGACAAAUCUCUAUUCAACAGAGGAUUGAGCAUCA
B4: chr2:48026839:48026840:+_ENSG00000116062_ENST00000540021|hu_hu|hu_hu_hu_mus_False|58_68 (ssRNA)
RNA: GGGAGUUCUACAGUCCGACGAUCAUAGUGAGCCACUAGCGUCCUAAAUCUGGAACAGUGGCGGUCAUCUGAAAACUGACCUAUGAAAAACUUGCCCAGUGAAGUGUCCACAAAGCAAACACCAUACACACGAGUGUGACCAGACAACAGAGGAUUGAGCAUCA
B5: chrX:98862621:98862622:+_ENSMUSG00000034160_ENSMUST00000044475|mus_hu|mus_mus_mus_hu_False|48_68 (ssRNA)
RNA: GGGAGUUCUACAGUCCGACGAUCCUGCAUCUCCUUUAGAGUGUUUCCCAUAUUAGAGUAGGCAUCAGCAAAUGUAGGACUGAUUCGUAUGGCUUCUUUAUAAUGCAUCAGAGCUUCCUGCAGUUUUCCCUGCUGCUGCAGUACCAACAGAGGAUUGAGCAUCA
B6: chr1:205685097:205685098:-_ENSG00000069275_ENST00000367142|hu_hu|motif|central (ssRNA)
RNA: GGGAGUUCUACAGUCCGACGAUCUAUCAAGCCUGACUAUUGAGCACCUGUAUCCAGUUGAGUCACCACCACUGUCCUCCGGUUUGCAUGCAUGAUUUGAGGGGAAGACUAGAGUGUUUUAAAUCAUCAAUAAAAAGUGGAGAACAACAGAGGAUUGAGCAUCA
B7: chr1:46159212:46159213:+_ENSG00000159596_ENST00000372025|hu_mus|hu_hu_hu_mus_True|8_68 (ssRNA)
RNA: GGGAGUUCUACAGUCCGACGAUCUCUGAUCCCUCCCAAGAAAGCUAGGAAACCGGCUCCAUAAGCCAUCUGAGUAAAAGCUAGGACGGGGAUAUAAGACUUUGUUAUUACCAUGAGAAGUGGGGGAGCAACGAAGGGGAUUAACAACAGAGGAUUGAGCAUCA
B8: chr2:238002776:238002777:+_ENSG00000198612_ENST00000392008|hu_hu|FALSE|FALSE (ssRNA)
RNA: GGGAGUUCUACAGUCCGACGAUCGAUUGAAGUAUACGCUUGAGAGACCAGGGCAAAGGCGCGUCUCCUUGUUGCAUCUCUAAGUGCUUCCAUAAUUGGCUGGACCGUCUCAGACCACUGGUGAGCGUUGAUGGUUGUAUAGAUCAACAGAGGAUUGAGCAUCA
B9: chr16:49913422:49913423:+_ENSMUSG00000055447_ENSMUST00000084838|mus_mus|FALSE|FALSE (ssRNA)
RNA: GGGAGUUCUACAGUCCGACGAUCGCUCUCUACGAUUGUAUAAGUGGAGGGCAGACAAUAAAUAAAAAUUGAAUAGAGGCUAUGACAGCAGAAAUCGGGAUUUGGGAGAGAAAAGCGCAUUGUGGGACAAAACAGAUGCGUGGUCAACAGAGGAUUGAGCAUCA
B10: chr1:46159212:46159213:+_ENSG00000159596_ENST00000372025|hu_mus|hu_hu_hu_mus_True|68_98 (ssRNA)
RNA: B7 RNA with C44A, A130G, C131U, G132A
B11: chr8:73998637:73998638:+_ENSMUSG00000074247_ENSMUST00000124745|mus_hu|FALSE|FALSE (ssRNA)
RNA: GGGAGUUCUACAGUCCGACGAUCCUUGAUACAGGUUACAGCAUAAAUAAAAACUCAAGGAAAAUAAAUACAUCGGCUCCUAUGAGGUUGGAAGUGGUGUGGACGCAGGGUGUGGAUGGGCCGGCAGGGAGGCGGGCGGGCGGGCAACAGAGGAUUGAGCAUCA
B12: chr8:27092522:27092523:-_ENSMUSG00000037251_ENSMUST00000061850|mus_mus|FALSE|FALSE (ssRNA)
RNA: GGGAGUUCUACAGUCCGACGAUCAGCGGGGUGGGUUGUUGUUUGCUGUUGGUCGGUGUUUGUGAAGUGGUCGUGGGCGAAGAAGAAACAAGAAGAAAUGAGAUAUCUUGGCAGCAAAGAUCAUUGCUCCAAGGAACUCGACACCAACAGAGGAUUGAGCAUCA
B13: chr4:109959997:109959998:-_ENSMUSG00000028546_ENSMUST00000106598|mus_mus|FALSE|FALSE (ssRNA)
RNA: GGGAGUUCUACAGUCCGACGAUCUAUAUAUAUAUAUUAAAGAUCCACAGACCACAGUGUGGAUGAUUGUAAAGUAAAUCUAUUAUUGGGAGGGGGUGGGGUGGGAAAGAAAGGGGGAAAAAAAAGAGAGGAAGAAAAGGCGCACAACAGAGGAUUGAGCAUCA
B14: chr4:109959997:109959998:-_ENSMUSG00000028546_ENSMUST00000106598|mus_mus|motif|central (ssRNA)
RNA: B13 RNA with U80G, A81G
B15: chr4:109959997:109959998:-_ENSMUSG00000028546_ENSMUST00000106598|mus_hu|FALSE|FALSE (ssRNA)
RNA: GGGAGUUCUACAGUCCGACGAUCUGUUAUAUAUAAUUAAAGAUCCACAAAACACAGUGUGGAUGAUUGUAAAGCAAAUCAAUUAUUUUUGGGGGGGUGGGCGGGGGAGAGAAAGAAAAAAAAGAAAAGGAGCAGUGAGCUGAACAACAGAGGAUUGAGCAUCA
B16: chr12:86641468:86641469:-_ENSMUSG00000034290_ENSMUST00000040992|mus_hu|FALSE|FALSE (ssRNA)
RNA: GGGAGUUCUACAGUCCGACGAUCCAAGACCUCCCACAAUGUUGAUAAGAUUAUCAAACAUUUUGGUCUGGGGAAGAUGAAACAAAAUUAAUUUAGCUGUUUAUAGGAAGGUGGGAUGUGAGACUCAUCAAAGGUAGGAUGUGUCAACAGAGGAUUGAGCAUCA
B17: chr16:49913422:49913423:+_ENSMUSG00000055447_ENSMUST00000084838|mus_mus|motif|central (ssRNA)
RNA: B9 RNA with U80G, A81G
B18: chr6:36760027:36760028:-_ENSMUSG00000029838_ENSMUST00000101534|mus_hu|FALSE|FALSE (ssRNA)
RNA: GGGAGUUCUACAGUCCGACGAUCGUACCCGGCUCGCUGCAGCUCCUGCUUGGGCCGCUGCUGCUCUCCCCGCCUUCUGGACGGAUGACUCACUGGUCUCUUUCUUCCCCUCUCUCCACUUUGGAUUUUCCUCUGCUCUGGGGCCAACAGAGGAUUGAGCAUCA
B19: chr5:37680062:37680063:+_ENSMUSG00000029121_ENSMUST00000031004|mus_hu|mus_mus_mus_hu_False|8_38 (ssRNA)
RNA: GGGAGUUCUACAGUCCGACGAUCUUUGGGUGUAGCUGGUACCUCGUACACAGGACCGUCAUACAUGCCCCUGGAAACCCCUUGCAAUCCAAAAACCUUGCUUCUGAUUUUGACGCGCUGGUACAGGUGCUCUGGGAACGCCUUCAACAGAGGAUUGAGCAUCA
B20: chr18:54424204:54424205:+_ENSG00000091157_ENST00000357574|hu_mus|FALSE|FALSE (ssRNA)
RNA: GGGAGUUCUACAGUCCGACGAUCCCAGGCGUGGAGACAGGACAUGAAUAAUUUUGCGGUAUCCAUAGUAAGGUUGUAUUCUAGUAGGGUCAGUGGCUUGGACUUGCUGGCCCGGUACUCAGGGUCACUAUCCUCCCUGCUCUGCAACAGAGGAUUGAGCAUCA
B21: 95985174_95988629_161_5pUTR_ENSMUSG00000038486_ENSMUST00000035371|mouse|control|control (ssRNA)
RNA: GGGAGUUCUACAGUCCGACGAUCGGCUAAACUGAGGAUCCAAGAUAUUUCAGGGAGGGCUGCCUAUUUUUCUUCUGAGAGGCUCUGAAGACCUGAGCUUGGUUCCCCGGGUCAGGGAGUCCCCGGGUGAGGGAGGGGGUCCAGCAACAGAGGAUUGAGCAUCA
B22: chr8:35203877:35203878:-_ENSMUSG00000031513_ENSMUST00000033910|mus_hu|motif|central (ssRNA)
RNA: GGGAGUUCUACAGUCCGACGAUCGGAAGGGCACAUCCAAGCAUCAAAAACAUCAGUCCGAUUGCUCCUCCAAAGGACAAACGGAUCAAAGCUUUGAUGCCUGCCAUGGCGGUGACGUCGCUCCUGGCUCCACGACCCGAGGCGCAACAGAGGAUUGAGCAUCA

In the experiment the target is T1, UNK ZnF1-3 (human, UniProt Q9C0B0 31-174).
T1 sequence: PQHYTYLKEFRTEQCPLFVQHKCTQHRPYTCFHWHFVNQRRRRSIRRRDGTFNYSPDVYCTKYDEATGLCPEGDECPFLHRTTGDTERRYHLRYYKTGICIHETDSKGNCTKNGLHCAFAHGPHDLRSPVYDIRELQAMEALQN
Kind of experiment: nsRBNS (natural sequence RNA bind-n-seq); RBNS binding buffer (assumed for nsRBNS): 25 mM Tris pH 7.5, 150 mM KCl, 3 mM MgCl2, 0.01% Triton X-100, 500 ug/ml BSA, 20 U/ml SUPERase-In, 4 C; UNK is unkempt and MSI1 is Musashi-1; names of the RNAs are library labels; protein concentration not given here; high values mean tight binding.
For B1, the binding signal is 1.61 enrichment R.
The same measure for B2: 0.387 enrichment R; for B3: 0.378 enrichment R; for B4: 1.18 enrichment R.
In turn, B5 had a binding signal of 1.06 enrichment R.
The same measure for B6: 2.19 enrichment R.
With B7 the figure was 1.56 enrichment R; with B8, 0.907 enrichment R.
B9 gave a binding signal of 3.41 enrichment R.
Consider B10, for which the binding signal stood at 1.71 enrichment R.
The molecule B11 yielded a binding signal of 3.01 enrichment R.
With B12 the figure was 1.76 enrichment R; with B13, 5.2 enrichment R; with B14, 5.4 enrichment R.
The same measure for B15: 3.98 enrichment R; for B16: 1.55 enrichment R.
With B17 the figure was 3.75 enrichment R.
B18 came in with a binding signal of 0.683 enrichment R.
Take B19: the binding signal came to 0.747 enrichment R.
The same measure for B20: 0.993 enrichment R.
Molecule B21 had a binding signal of 1.92 enrichment R.
With B22 the figure was 0.394 enrichment R.
